Results filed as inconclusive are left out. Activity calls are given as the source filed them. The call rests on the fitted dose curve; in most records, active means well fitted activation curve with a large enough effect; inconclusive means small, poorly fitted or top-dose-only effect; inactive means no such curve, though single readings can be large or run the other way.
The compounds below were run against Rap guanine nucleotide exchange factor 4 (Homo sapiens) (UniProt Q8WZA2) (assay: Confirmatory qHTS for agonist of cAMP-regulated guanine nucleotide exchange factor 4 (EPAC2) (AID 1645884;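 further: nucleotide exchange releases bodipy-GDP from Rap1 and this lowers its fluorescence; nearly all actives have a fitted effect of over 65% in size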)). Conditions: EPAC2 GEF activity, Rap1B-BODIPY-GDP fluorescence; series mostly up to 154 µM; activation: at the top concentration.
On the % scale 0 is the no-effect control and ±100 the full control effect.

Rap guanine nucleotide exchange factor 4 (Homo sapiens), sequence (Q8WZA2 whole entry, looked up): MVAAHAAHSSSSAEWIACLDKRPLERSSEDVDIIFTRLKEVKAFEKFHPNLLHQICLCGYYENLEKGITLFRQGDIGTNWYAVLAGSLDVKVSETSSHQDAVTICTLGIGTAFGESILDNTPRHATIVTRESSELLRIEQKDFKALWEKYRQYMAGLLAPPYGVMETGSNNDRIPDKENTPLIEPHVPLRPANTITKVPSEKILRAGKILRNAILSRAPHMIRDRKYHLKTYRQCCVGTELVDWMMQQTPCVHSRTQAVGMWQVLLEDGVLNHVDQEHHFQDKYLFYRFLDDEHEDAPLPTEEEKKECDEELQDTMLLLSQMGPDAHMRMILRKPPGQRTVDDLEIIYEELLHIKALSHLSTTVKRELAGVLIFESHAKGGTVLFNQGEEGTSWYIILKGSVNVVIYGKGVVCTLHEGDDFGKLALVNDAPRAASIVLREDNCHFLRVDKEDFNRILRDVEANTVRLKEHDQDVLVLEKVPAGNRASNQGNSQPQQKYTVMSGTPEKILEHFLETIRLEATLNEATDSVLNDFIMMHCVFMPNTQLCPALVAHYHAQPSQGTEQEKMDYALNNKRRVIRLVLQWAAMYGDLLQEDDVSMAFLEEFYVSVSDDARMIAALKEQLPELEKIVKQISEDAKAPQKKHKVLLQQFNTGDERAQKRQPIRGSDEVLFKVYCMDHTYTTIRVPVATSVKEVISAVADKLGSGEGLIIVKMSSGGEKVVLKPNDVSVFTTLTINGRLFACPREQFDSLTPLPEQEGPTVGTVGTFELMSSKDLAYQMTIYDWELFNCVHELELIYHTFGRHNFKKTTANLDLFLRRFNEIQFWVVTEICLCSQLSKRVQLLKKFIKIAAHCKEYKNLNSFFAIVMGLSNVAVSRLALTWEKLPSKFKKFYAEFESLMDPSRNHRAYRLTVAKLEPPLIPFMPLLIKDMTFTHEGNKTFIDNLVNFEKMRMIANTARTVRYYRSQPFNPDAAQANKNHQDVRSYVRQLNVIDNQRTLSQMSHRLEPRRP

activation, inactive:
Cc1ccccc1C(=O)Nc1sc2c(c1C(=O)N1CCCCC1)CCC(C)C2 (stereo not given) -13.1% [at 83.8 µM, percent relative to cAMP agonist control]
CCSc1nc2c([nH]c3ccccc32)c(=O)n1-c1cccc(OC)c1 -12.3% [at 83.8 µM, percent relative to cAMP agonist control]
CN(C)C(=O)c1cccc(-c2cnc3c(NC=O)cc(-c4ccccc4Cl)cn23)c1 1.66%
CCCN(CC(=O)Nc1ccccc1OC)C(=O)c1cccc(S(=O)(=O)Nc2ccc(OC)cc2)c1 8.04%
CCCCn1c(COc2cccc(OC)c2)nc2ccccc21 -4.69% [at 83.8 µM, percent relative to cAMP agonist control]
Cc1ccc(OCC(=O)Nc2ccc(Cl)c(-c3nc4ccccc4[nH]3)c2)cc1C 6.17% [at 83.8 µM, percent relative to cAMP agonist control]
COc1cccc(C(=O)Nc2ccc(NC(=O)c3ccco3)c(Cl)c2)c1 0% [at 17.1 µM, percent relative to cAMP agonist control]
CC(=O)c1ccc(OCc2nnn(CC(=O)NS(=O)(=O)c3ccc(C)cc3)c2-c2ccccc2)cc1 1.38% [at 17.1 µM, percent relative to cAMP agonist control]
Cc1ccc(C(=O)N2CCc3cc(CNC(=O)CSc4ccccc4)ccc32)cc1 -6.57% [at 83.8 µM, percent relative to cAMP agonist control]
CC(C)(C)Cc1c(-c2ccccc2)nc2ccc(Cl)cn12 9.48% [at 17.1 µM, percent relative to cAMP agonist control]
O=C(/C=C/c1ccc(-c2ccccc2[N+](=O)[O-])o1)c1ccco1 7.95% [at 17.1 µM, percent relative to cAMP agonist control]
COc1cc(OC)c(NC(=O)CN(C)S(=O)(=O)c2ccc(-c3ccc(=O)[nH]n3)s2)cc1Cl 2.69%
CCC(CO)n1c(SCc2cc([N+](=O)[O-])cc3c2OCOC3)nc2ccccc2c1=O (stereo not given) 10.3% [at 17.1 µM, percent relative to cAMP agonist control]
O=C1CS(=O)(=O)N(Cc2cccc(F)c2)c2ccc(Br)cc21 6.23%
Cc1cc(/C=C2\SC(=S)NC2=O)c(C)n1-c1cccc(O)c1 12.1%
Oc1ccc(NCc2cccc(OCc3ccccc3)c2)cc1 10.6%
COc1ccc(CCNC(=O)CS(=O)(=O)Cc2nc(-c3ccc(C)cc3)oc2C)cc1OC 2.98% [at 17.1 µM, percent relative to cAMP agonist control]
COc1ccccc1[C@]1(C)ON(c2ccccc2C(F)(F)F)C1=O 7.85%
Clc1ccc(C(c2ccccc2)c2c[nH]c3ccccc23)s1 (stereo not given) 0% [at 83.8 µM, percent relative to cAMP agonist control]
Cc1cccc(N2CCN(C(=O)c3[nH]c(C(F)(F)F)nc3-c3ccccc3)CC2)c1C 0%
O=C(O)CC/C(=C/c1cccc(NC(=O)c2ccccc2Cl)c1)c1nc2ccccc2s1 0%
COc1cc(NC(=O)c2cc3nc(-c4ccccc4)cc(-c4ccccc4)n3n2)cc(OC)c1OC 5.09%
Cc1ccc(N=Cc2c(O)c3ccccc3n(C)c2=O)cc1 -5.76%
O=C(O)c1ccn2c(C(=O)c3ccc(Cl)cc3)c(-c3ccccc3)cc2c1 -12.6%
Cn1c(=O)c2c(-c3ccccc3Br)n(Cc3ccccc3)cc2n(C)c1=O -29.8% [at 83.8 µM, percent relative to cAMP agonist control]
COc1ccc(NC(=O)Cn2ncc(Cl)c(Cl)c2=O)cc1S(=O)(=O)N1CCOCC1 -6.12% [at 17.1 µM, percent relative to cAMP agonist control]
O=C(CSc1ccc(-c2ccco2)nn1)c1cccc([N+](=O)[O-])c1 0.15%
COc1ccc(Nc2cc(C(=O)NCCCN3CCN(c4ccccc4F)CC3)c3ccccc3n2)c(OC)c1 -5.18% [at 83.8 µM, percent relative to cAMP agonist control]
Brc1cc2c(cc1CSc1ncccn1)OCO2 -6.54% [at 17.1 µM, percent relative to cAMP agonist control]
CC(NS(=O)(=O)OCC(Cl)(Cl)Cl)c1ccc(Br)cc1 (stereo not given) 12.5%
C=C(C)COc1ccc(-c2[nH]ncc2-c2ccccc2OC)c(O)c1 16.3% [at 17.1 µM, percent relative to cAMP agonist control]
COc1cc2c(cc1OC)C(c1ccc(Cl)cc1)N(c1ccc(C)c(F)c1)C(=O)C2 (stereo not given) 1.47% [at 83.8 µM, percent relative to cAMP agonist control]
CC1=NN(c2cccc(C(=O)O)c2)C(=O)/C1=C\C=C/c1ccccc1 6.16%
O=c1nc(/C=C/c2cccn2-c2ccc([N+](=O)[O-])cc2)cc(C(F)(F)F)[nH]1 8.6%
COC(=O)[C@]12CCCCC=C1N(CCC1=CCCCC1)C(=O)[C@H](CC(=O)NCc1cccc(C(F)(F)F)c1)C2 0% [at 17.1 µM, percent relative to cAMP agonist control]
CS(=O)(=O)c1ccc(C(=O)NCCN2C(=O)S/C(=C\c3cccnc3)C2=O)cc1[N+](=O)[O-] 1.36% [at 17.1 µM, percent relative to cAMP agonist control]
O=S(=O)(Nc1cc(Sc2ncn[nH]2)c(O)c2ccccc12)c1ccccc1 4.4% [at 17.1 µM, percent relative to cAMP agonist control]
O=C(O)c1ccc(N/N=C/c2ccc(-c3ccccc3Cl)o2)cc1 7.2% [at 17.1 µM, percent relative to cAMP agonist control]
Oc1c(Br)cc(Br)cc1CNc1cccc2cccnc12 6.34%
CCC1=NN2C(=N)/C(=C/c3ccc(OS(=O)(=O)c4ccccc4)cc3)C(=O)N=C2S1 13.2%

Reference: PubChem BioAssay (NCATS)
